To fix the notation:
T1: UNK ZnF1-3 (human, UniProt Q9C0B0 31-174)
T1 sequence: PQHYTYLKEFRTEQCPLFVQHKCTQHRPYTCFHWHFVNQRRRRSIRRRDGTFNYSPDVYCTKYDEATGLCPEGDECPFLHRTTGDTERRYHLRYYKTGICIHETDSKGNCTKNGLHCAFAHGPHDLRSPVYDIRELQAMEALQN

B1: chr6:86474593:86474594:-_ENSMUSG00000051695_ENSMUST00000053015|mus_hu|FALSE|FALSE (ssRNA)
RNA: GGGAGUUCUACAGUCCGACGAUCACAUUUCUUAUCGACAAACAGAAAUAAAAUUCAUGAGCCAAAAAACCCAAAACAAAACUAAAAACAGGGAAAAGCUUAUAAAACUAAAUAUGGAUCCCAGCAUUAACAGCUGAACAGAGACAACAGAGGAUUGAGCAUCA
B2: chr6:86474593:86474594:-_ENSMUSG00000051695_ENSMUST00000053015|mus_hu|motif|central (ssRNA)
RNA: B1 RNA with U82G, A83G
B3: chr7:97619395:97619396:-_ENSMUSG00000030614_ENSMUST00000032843|mus_mus|motif|central (ssRNA)
RNA: GGGAGUUCUACAGUCCGACGAUCCAGGGAUGCAUAGGUCUUCAAAGCUUCAUAUUUAACCUUGAAACUGUUUCGGAAAACGGAGUUUGCCAUUAUGCCAGACAAACUACUACUUGUUCCAAAGACCAAAGUUCCAUGUAUAUUCAACAGAGGAUUGAGCAUCA
B4: chr2:27118074:27118075:-_ENSMUSG00000009621_ENSMUST00000056176|mus_hu|FALSE|FALSE (ssRNA)
RNA: GGGAGUUCUACAGUCCGACGAUCAUUCACAGAUAUAUAACGGGAGAUUUGGAUGAAAUAAUUACAAACUUUUUUCCCCUUAAAAAACAAACAAGCCAAACAAAACACAAACAAAACAAAAACCCCAAAACCAAAACACAAGACCAACAGAGGAUUGAGCAUCA
B5: 90301638_90312025_2792_CDS_ENSG00000196730_ENST00000408954|human|control|control (ssRNA)
RNA: GGGAGUUCUACAGUCCGACGAUCGACAACAACAUGGAUUGACGUGGGAUCAUUUGCAGCAAAAUAGUCAUAACAGCAGAAAUACACAGGAUUUCCAGAGAACUCCCACACGCUGAAAUCGCCAACUCCAUUCAAAUAAGCGUUCAACAGAGGAUUGAGCAUCA
B6: chr2:131139019:131139020:-_ENSMUSG00000048911_ENSMUST00000059372|mus_mus|FALSE|FALSE (ssRNA)
RNA: GGGAGUUCUACAGUCCGACGAUCGAUAUAGAUGUUGAGAGGCAGAUUCUGGAAUCCAAUAUUAGGCAUCCUGAAGUUAUAAUGUGGGAAAUCUGAGCUCAUGGAUGAACCGGGCGACGGGCAGCGGGCGUGCGGGCGGCGGCGCAACAGAGGAUUGAGCAUCA
B7: chr11:77336104:77336105:-_ENSG00000074201_ENST00000525064|hu_mus|hu_hu_hu_mus_False|98_108 (ssRNA)
RNA: GGGAGUUCUACAGUCCGACGAUCCUCGCACAUUGCAGUGAACAUUGCCUCCAAUGCUGACUUAUCACUGGGCACAAAUCGAAAUUCAGAAAUGGGUUCAACAUCAUCAUUGUCUUCCUCAUCUUCAUCAGAGAGAGGUUCUUUCAACAGAGGAUUGAGCAUCA
B8: 49074419_49074539_462_3pUTR_ENSMUSG00000020346_ENSMUST00000109194|mouse|control|control (ssRNA)
RNA: GGGAGUUCUACAGUCCGACGAUCCACAGGCAAUGACCAGGAUGGGGAUCUGCACUGGUGAGGGGGUCACAGGCACACGGGGCCAGGCUGGAGGGGCCACAGUGGGAACUCUCCACCUCUGCCUCCACAAAGCAUAAUGCUCCUCAACAGAGGAUUGAGCAUCA
B9: chr8:92086081:92086082:+_ENSG00000155100_ENST00000285420|hu_mus|motif|central (ssRNA)
RNA: GGGAGUUCUACAGUCCGACGAUCAAUCCGAGGUGGUUGAUUCUCAAGUACCAAGUUUGAAAUGUUAACAGCAACAGAAUCGGUCUUACUGUCCUUGAAAGUCAAUUGCUUCAAUUGCUCCAGUUCUUCCCUGUGUUUUUGCUCCAACAGAGGAUUGAGCAUCA
B10: chr3:10015032:10015033:+_ENSMUSG00000027533_ENSMUST00000029046|mus_mus|mus_mus_mus_hu_True|38_48 (ssRNA)
RNA: GGGAGUUCUACAGUCCGACGAUCGUUUUUACCAUCACAAGUGAUGAUACAAUCUGGCUUGGCCAUUGCGCCCAUUUUUCGCAAAGCCAGUCCUACUCCUAGCUCUUUCAUGUAUUCAUCAAAGCCUUUGCUGUCCACCAGGCGCAACAGAGGAUUGAGCAUCA
B11: chr2:48026839:48026840:+_ENSG00000116062_ENST00000540021|hu_hu|hu_hu_hu_mus_False|18_48 (ssRNA)
RNA: GGGAGUUCUACAGUCCGACGAUCAUAGUGAGCCACUAGCGUCCUAAAUCUGGAACAGUGGCGGUCAUCCGAAAACUGGCCGAUGAAAAACUUUCCCAGUGAAGUGUCCACAAAGCACACACCAUAUACACGAGUGUGACCAGACAACAGAGGAUUGAGCAUCA
B12: chr11:46405157:46405158:+_ENSG00000110492_ENST00000395566|hu_hu|hu_hu_hu_mus_False|98_108 (ssRNA)
RNA: GGGAGUUCUACAGUCCGACGAUCCCCUUAGGGGUGGGGCUGGGGAGUGUGGGCGUGAGAGGACAGGCGUGAUUGACAGAGCUGACAGGAAGACAAAAGGCACUGGUGGGUUAUAUCUUGGGCCUGUGGGAGAGGAGGGCUCCGCAACAGAGGAUUGAGCAUCA
B13: chr11:46405157:46405158:+_ENSG00000110492_ENST00000395566|hu_hu|hu_hu_hu_mus_False|58_108 (ssRNA)
RNA: B12 RNA with C39G, U40C, G41A, G42C, G43U, G44U, A45G, G78A, G83A, A86G
B14: chr11:46405157:46405158:+_ENSG00000110492_ENST00000395566|hu_hu|hu_hu_hu_mus_False|18_108 (ssRNA)
RNA: B12 RNA with C39G, U40C, G41A, G42C, G43U, G44U, A45G, U118C, U126G
B15: chr11:46405157:46405158:+_ENSG00000110492_ENST00000395566|hu_hu|hu_hu_hu_mus_False|1_18 (ssRNA)
RNA: GGGAGUUCUACAGUCCGACGAUCCCCUCCCCACUUUGGGCACUUGGUGUGGGCGUGAGAGGACAGGCGUGAUUGACAGAGCUGACAGGAAGACAAAAGGCACUGGUGGGUUAUAUCUCGGGCCUGGGGGAGAGGAGGCGUGGGCAACAGAGGAUUGAGCAUCA
B16: chr11:46405157:46405158:+_ENSG00000110492_ENST00000395566|hu_hu|hu_hu_hu_mus_False|18_28 (ssRNA)
RNA: B15 RNA with U111C, U113C, C138G, G139C, G141C, G142C
B17: chr11:46405157:46405158:+_ENSG00000110492_ENST00000395566|hu_hu|hu_hu_hu_mus_False|8_108 (ssRNA)
RNA: GGGAGUUCUACAGUCCGACGAUCCCCUUAGGGGUGGGGGCACUUGGUGUGGGCGUGAGAGGACAGGCGUGAUUGACAGAGCUGACAGGAAGACAAAAGGCACUGGUGGGUUAUAUCUUGGGCCUGUGAGAGGGAGGGGCUCCGCAACAGAGGAUUGAGCAUCA

Substitutions are numbered along the chain they refer to. Over roughly 24,000 sequences, “enrichment r” has its median near 0.99; the highest 2% begin near 3.7. Many of the other results were omitted from the sample, so the highest values are more common in it than they were.

For the assay, the target named is T1, UNK ZnF1-3. Put plainly: nsRBNS (natural sequence RNA bind-n-seq); RBNS binding buffer (assumed for nsRBNS): 25 mM Tris pH 7.5, 150 mM KCl, 3 mM MgCl2, 0.01% Triton X-100, 500 ug/ml BSA, 20 U/ml SUPERase-In, 4 C; UNK is unkempt and MSI1 is Musashi-1; names of the RNAs are library labels; protein concentration not given here; high values mean tight binding.
As for B1, the binding signal worked out at 5.48 enrichment R.
The value for B2 was 4.53 enrichment R; that for B3 was 0.591 enrichment R; that for B4 was 3.28 enrichment R.
The value for B5 was 2.03 enrichment R; that for B6 was 0.719 enrichment R.
The value for B7 was 0.914 enrichment R; that for B8 was 0.862 enrichment R; that for B9 was 1.01 enrichment R.
B10: the binding signal came to 0.575 enrichment R.
In the case of B11 it was 1.2 enrichment R.
For the molecule B12, the binding signal came out at 3.34 enrichment R.
In turn, B13 returned a binding signal of 3.45 enrichment R.
In the case of B14 it was 4.17 enrichment R; in that of B15, 3.4 enrichment R; in that of B16, 3.48 enrichment R.
The value for B17 was 4.04 enrichment R.

These data come from publication PMC12136788.
